Test results as given in the supplement of paper PMC6411743.
± gives the standard deviation of the averaged measurements. The full data set covers some 6,200 targets. This sample favours those with the largest changes.

Compound: Nc1ncnc2c1ncn2[C@@H]1O[C@H](COP(=O)(O)OP(=O)(O)NP(=O)(O)O)[C@@H](O)[C@H]1O [adenylyl imidodiphosphate]
Test: NP40-soluble protein abundance relative to vehicle (solubility fold change) (ratio); higher = more soluble protein in presence of AMP-PNP
Conditions: concentration: 1mM
Procedure, shortened: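 Jurkat crude lysate (Dounce-homogenised) was treated with eight concentrations from 0.1 to 10 mM for 10 min at room temperature, then 3 min at 37 °C. It was solubilised with 0.8% NP40 and benzonase (60 min, 4 °C) and ultracentrifuged, and the supernatant was TMT-labelled for LC-MS/MS. Intensities were vsn-normalised, and the value is the fold change against the NP40-processed vehicle per replicate, from three independent experiments.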

UniProt Q9Y5Y5, sequence (Q9Y5Y5 whole entry): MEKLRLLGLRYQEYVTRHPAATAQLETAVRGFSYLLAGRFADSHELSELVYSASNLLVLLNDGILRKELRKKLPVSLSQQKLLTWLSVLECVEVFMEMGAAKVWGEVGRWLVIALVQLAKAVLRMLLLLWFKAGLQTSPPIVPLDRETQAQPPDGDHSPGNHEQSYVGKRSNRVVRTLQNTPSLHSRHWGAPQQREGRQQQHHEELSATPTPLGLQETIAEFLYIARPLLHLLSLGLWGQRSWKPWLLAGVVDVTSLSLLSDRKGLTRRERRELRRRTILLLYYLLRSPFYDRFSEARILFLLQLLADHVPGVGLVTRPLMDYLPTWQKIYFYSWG
UniProt Q9UBI9, sequence (Q9UBI9 whole entry): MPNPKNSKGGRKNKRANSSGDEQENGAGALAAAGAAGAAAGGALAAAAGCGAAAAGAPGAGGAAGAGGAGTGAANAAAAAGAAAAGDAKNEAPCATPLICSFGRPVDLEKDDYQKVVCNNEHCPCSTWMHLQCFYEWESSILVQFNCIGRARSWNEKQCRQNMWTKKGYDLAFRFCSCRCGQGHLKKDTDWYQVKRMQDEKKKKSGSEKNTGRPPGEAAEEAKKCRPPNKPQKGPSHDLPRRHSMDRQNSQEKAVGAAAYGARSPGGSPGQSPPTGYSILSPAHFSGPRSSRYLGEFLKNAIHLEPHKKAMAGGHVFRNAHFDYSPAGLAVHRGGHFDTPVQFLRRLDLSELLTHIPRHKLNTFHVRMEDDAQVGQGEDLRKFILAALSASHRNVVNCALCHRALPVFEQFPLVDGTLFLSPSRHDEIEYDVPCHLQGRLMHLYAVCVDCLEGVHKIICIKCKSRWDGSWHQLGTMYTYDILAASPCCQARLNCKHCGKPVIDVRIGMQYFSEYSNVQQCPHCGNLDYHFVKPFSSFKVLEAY
UniProt Q9BSL1, sequence (Q9BSL1 whole entry): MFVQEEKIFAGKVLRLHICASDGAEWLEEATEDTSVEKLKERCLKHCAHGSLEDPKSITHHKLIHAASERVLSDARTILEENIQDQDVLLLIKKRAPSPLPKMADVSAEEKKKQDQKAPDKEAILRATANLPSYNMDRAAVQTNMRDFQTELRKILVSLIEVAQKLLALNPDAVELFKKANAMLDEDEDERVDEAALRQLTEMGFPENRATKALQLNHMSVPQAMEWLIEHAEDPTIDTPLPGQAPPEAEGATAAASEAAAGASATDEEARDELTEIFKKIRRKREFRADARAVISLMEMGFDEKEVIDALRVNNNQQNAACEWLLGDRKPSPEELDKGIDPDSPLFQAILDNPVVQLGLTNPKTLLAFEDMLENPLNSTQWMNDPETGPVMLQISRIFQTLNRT
UniProt Q9NYF8, sequence (Q9NYF8 whole entry, one chain of several): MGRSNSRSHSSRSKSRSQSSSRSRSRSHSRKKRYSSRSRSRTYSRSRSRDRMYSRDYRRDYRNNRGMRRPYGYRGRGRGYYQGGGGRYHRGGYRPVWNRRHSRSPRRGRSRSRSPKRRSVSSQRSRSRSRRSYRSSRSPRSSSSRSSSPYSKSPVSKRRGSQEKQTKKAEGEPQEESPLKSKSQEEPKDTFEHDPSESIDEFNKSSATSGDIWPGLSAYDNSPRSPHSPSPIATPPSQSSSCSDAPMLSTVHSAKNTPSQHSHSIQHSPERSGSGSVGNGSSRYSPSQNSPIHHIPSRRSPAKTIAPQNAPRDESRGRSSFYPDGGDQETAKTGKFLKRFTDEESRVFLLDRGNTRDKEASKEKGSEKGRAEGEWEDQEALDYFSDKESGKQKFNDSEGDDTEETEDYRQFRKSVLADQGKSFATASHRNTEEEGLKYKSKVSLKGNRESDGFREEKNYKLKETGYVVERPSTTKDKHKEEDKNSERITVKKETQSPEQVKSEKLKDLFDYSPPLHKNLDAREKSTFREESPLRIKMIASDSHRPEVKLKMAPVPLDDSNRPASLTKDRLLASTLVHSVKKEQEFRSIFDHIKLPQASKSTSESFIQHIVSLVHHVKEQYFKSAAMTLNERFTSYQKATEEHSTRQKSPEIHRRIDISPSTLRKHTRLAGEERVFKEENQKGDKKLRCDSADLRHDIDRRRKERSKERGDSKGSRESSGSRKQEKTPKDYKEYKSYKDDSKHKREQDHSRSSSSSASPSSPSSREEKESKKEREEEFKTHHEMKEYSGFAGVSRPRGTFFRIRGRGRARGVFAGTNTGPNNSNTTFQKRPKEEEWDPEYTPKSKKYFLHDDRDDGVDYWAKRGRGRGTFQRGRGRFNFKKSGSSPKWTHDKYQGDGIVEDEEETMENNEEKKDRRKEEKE
UniProt Q9HCE1, sequence (Q9HCE1 whole entry): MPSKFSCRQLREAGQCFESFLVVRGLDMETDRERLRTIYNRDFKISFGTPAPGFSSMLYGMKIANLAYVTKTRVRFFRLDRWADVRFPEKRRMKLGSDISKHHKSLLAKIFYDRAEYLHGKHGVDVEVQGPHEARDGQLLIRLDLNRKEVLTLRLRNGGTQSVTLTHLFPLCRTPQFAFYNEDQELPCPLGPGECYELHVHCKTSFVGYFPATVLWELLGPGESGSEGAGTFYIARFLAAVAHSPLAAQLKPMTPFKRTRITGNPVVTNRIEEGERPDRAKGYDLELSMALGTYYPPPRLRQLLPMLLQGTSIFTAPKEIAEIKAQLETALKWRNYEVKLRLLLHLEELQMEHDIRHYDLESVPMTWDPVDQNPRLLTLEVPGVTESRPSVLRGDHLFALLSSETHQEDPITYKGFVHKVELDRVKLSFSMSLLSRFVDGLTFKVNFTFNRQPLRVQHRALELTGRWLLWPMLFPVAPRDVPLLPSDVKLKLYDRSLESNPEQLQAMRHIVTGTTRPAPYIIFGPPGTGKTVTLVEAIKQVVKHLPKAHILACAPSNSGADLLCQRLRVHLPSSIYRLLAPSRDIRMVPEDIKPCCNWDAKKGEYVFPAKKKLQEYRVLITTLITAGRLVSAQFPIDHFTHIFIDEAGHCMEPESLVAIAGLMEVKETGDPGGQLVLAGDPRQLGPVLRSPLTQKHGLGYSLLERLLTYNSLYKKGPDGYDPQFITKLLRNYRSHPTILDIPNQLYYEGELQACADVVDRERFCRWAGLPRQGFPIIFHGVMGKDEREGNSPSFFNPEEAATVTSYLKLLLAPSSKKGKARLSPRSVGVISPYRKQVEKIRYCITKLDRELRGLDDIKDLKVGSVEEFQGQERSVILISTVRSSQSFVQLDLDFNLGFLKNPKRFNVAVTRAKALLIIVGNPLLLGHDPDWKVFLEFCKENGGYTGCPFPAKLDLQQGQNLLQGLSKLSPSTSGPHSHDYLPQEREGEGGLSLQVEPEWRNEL
UniProt Q96MX3, sequence (Q96MX3 whole entry): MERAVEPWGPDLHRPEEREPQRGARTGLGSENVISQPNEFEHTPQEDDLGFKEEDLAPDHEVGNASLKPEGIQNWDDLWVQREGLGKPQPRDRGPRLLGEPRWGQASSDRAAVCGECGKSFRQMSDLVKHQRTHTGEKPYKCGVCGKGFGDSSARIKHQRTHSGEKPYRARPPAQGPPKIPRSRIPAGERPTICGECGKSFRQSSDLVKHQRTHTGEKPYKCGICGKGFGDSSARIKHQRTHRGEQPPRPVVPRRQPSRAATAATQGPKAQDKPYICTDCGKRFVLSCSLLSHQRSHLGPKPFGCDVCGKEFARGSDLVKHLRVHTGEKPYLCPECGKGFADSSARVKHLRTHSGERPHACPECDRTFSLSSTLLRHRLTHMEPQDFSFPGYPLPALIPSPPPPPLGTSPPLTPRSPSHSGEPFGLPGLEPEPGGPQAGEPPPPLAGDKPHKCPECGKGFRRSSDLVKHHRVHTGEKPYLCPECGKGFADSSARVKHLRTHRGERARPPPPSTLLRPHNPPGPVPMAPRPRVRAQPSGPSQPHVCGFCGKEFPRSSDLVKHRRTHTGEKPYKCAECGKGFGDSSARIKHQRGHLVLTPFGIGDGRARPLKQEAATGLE
UniProt Q9NXX6, sequence (Q9NXX6 whole entry): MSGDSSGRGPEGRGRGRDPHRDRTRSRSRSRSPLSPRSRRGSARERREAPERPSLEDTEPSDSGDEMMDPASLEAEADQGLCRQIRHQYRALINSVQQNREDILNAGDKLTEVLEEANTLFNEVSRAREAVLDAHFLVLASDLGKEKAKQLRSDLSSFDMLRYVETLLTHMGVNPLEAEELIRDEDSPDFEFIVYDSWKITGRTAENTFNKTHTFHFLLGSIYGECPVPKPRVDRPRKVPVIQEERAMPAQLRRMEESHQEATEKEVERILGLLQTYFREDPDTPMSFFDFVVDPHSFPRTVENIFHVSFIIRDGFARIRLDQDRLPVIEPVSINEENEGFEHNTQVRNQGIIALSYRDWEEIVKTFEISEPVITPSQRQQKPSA
UniProt Q9HA47, sequence (Q9HA47 whole entry): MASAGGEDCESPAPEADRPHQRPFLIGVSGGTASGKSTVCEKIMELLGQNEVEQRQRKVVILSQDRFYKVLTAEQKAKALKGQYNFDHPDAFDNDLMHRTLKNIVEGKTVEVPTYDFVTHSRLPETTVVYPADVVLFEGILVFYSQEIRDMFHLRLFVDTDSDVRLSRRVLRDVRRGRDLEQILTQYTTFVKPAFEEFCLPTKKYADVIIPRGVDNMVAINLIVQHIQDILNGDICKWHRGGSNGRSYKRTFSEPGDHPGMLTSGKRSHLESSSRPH

Target	NP40-soluble protein abundance
NSMCE4A (UniProt Q9NXX6)	0.993 ± 0.068
UniProt Q9NXR1|Q9NXR1-2|X5DR54	0.994 ± 0.029
SORT1 (UniProt Q99523)	0.99 ± 0.034
MOV10 (UniProt Q9HCE1)	0.952 ± 0.027
C9orf78 (UniProt Q9NZ63)	0.999 ± 0.047
UniProt Q9Y520|Q9Y520-5|Q9Y520-7|E7EPN9|Q9Y520-4	1.1 ± 0.013
UniProt Q9Y5Y5|Q9Y5Y5-2	0.967 ± 0.051
UBAC1 (UniProt Q9BSL1)	0.965 ± 0.0098
UniProt Q9UG63|Q9UG63-2	1.04 ± 0.06
ZNF48 (UniProt Q96MX3)	1.015 ± 0.0097
UniProt Q9UL63|C9J7E8|Q9UL63-2	0.984 ± 0.065
DIDO1 (UniProt Q9BTC0)	1.1 ± 0.035
UniProt Q9Y2A7|Q9Y2A7-2	0.972 ± 0.026
RBM27 (UniProt Q9P2N5)	1.04 ± 0.021
UniProt Q9UM21	1.02 ± 0.058
UCK1 (UniProt Q9HA47)	0.981 ± 0.029
UniProt Q9Y462|Q9Y462-3	1 ± 0.032
UniProt Q96P48|Q96P48-3	0.968 ± 0.022
UniProt Q9UPT9|Q9UPT9-2	0.953 ± 0.022

Target	NP40-soluble protein abundance
ISCU (UniProt Q9H1K1)	1.01 ± 0.039
TPX2 (UniProt Q9ULW0)	1.09 ± 0.013
UniProt Q9GZY4	0.995 ± 0.024
CISD1 (UniProt Q9NZ45)	1 ± 0.047
CBX8 (UniProt Q9HC52)	1.08 ± 0.015
PNKP (UniProt Q96T60)	1.02 ± 0.041
REXO4 (UniProt Q9GZR2)	1.06 ± 0.047
UniProt Q9UKT4|Q9UKT4-2	0.995 ± 0.029
CHST12 (UniProt Q9NRB3)	1.001 ± 0.0077
UniProt Q9NYF8|Q9NYF8-2|Q9NYF8-3|E9PK91	1.1 ± 0.018
UniProt Q9NPB8|H0Y565	1.01 ± 0.017
HECA (UniProt Q9UBI9)	0.969 ± 0.029
UniProt Q9P2R7|Q9P2R7-2	0.9771 ± 0.0078
UniProt Q9BPZ3|D6R9Y1	0.981 ± 0.02
UniProt Q9NXK8|Q9NXK8-2	1.018 ± 0.0035
UniProt Q9H668	0.991 ± 0.028
UniProt Q9P1W8|Q9P1W8-2	0.9928 ± 0.0047
NOB1 (UniProt Q9ULX3)	0.972 ± 0.013

Same assay, conditions: concentration: 2mM

Target	NP40-soluble protein abundance
NSMCE4A (UniProt Q9NXX6)	0.945 ± 0.067
UniProt Q9NXR1|Q9NXR1-2|X5DR54	1.07 ± 0.041
SORT1 (UniProt Q99523)	1.05 ± 0.089
MOV10 (UniProt Q9HCE1)	0.867 ± 0.15
C9orf78 (UniProt Q9NZ63)	1.03 ± 0.038
UniProt Q9Y520|Q9Y520-5|Q9Y520-7|E7EPN9|Q9Y520-4	1.2 ± 0.092
UniProt Q9Y5Y5|Q9Y5Y5-2	0.97 ± 0.05
UBAC1 (UniProt Q9BSL1)	1.01 ± 0.011
UniProt Q9UG63|Q9UG63-2	1.15 ± 0.065
ZNF48 (UniProt Q96MX3)	1.062 ± 0.0052
UniProt Q9UL63|C9J7E8|Q9UL63-2	0.968 ± 0.061
DIDO1 (UniProt Q9BTC0)	1.18 ± 0.093
UniProt Q9Y2A7|Q9Y2A7-2	0.974 ± 0.034
RBM27 (UniProt Q9P2N5)	1.15 ± 0.062
UniProt Q9UM21	0.987 ± 0.034
UCK1 (UniProt Q9HA47)	1.01 ± 0.028
UniProt Q9Y462|Q9Y462-3	1.02 ± 0.037
UniProt Q96P48|Q96P48-3	0.896 ± 0.14
UniProt Q9UPT9|Q9UPT9-2	0.953 ± 0.035

Target	NP40-soluble protein abundance
ISCU (UniProt Q9H1K1)	1.06 ± 0.018
TPX2 (UniProt Q9ULW0)	1.2 ± 0.077
UniProt Q9GZY4	0.939 ± 0.041
CISD1 (UniProt Q9NZ45)	1.04 ± 0.046
CBX8 (UniProt Q9HC52)	1.1 ± 0.04
PNKP (UniProt Q96T60)	1.02 ± 0.054
REXO4 (UniProt Q9GZR2)	1.09 ± 0.073
UniProt Q9UKT4|Q9UKT4-2	1.03 ± 0.031
CHST12 (UniProt Q9NRB3)	0.999 ± 0.01
UniProt Q9NYF8|Q9NYF8-2|Q9NYF8-3|E9PK91	1.19 ± 0.08
UniProt Q9NPB8|H0Y565	1.05 ± 0.034
HECA (UniProt Q9UBI9)	1 ± 0.017
UniProt Q9P2R7|Q9P2R7-2	0.943 ± 0.027
UniProt Q9BPZ3|D6R9Y1	1.01 ± 0.044
UniProt Q9NXK8|Q9NXK8-2	1 ± 0.031
UniProt Q9H668	0.97 ± 0.028
UniProt Q9P1W8|Q9P1W8-2	1.04 ± 0.041
NOB1 (UniProt Q9ULX3)	0.956 ± 0.027
